From the supplement of paper PMC10849652
The full data set covers some 8,800 targets. This sample favours those with a hit. About 0.5% of all pairs of compound and target were hits.

Experiments:
Assay in all cases: log2 fold change, soluble protein after heating vs DMSO (PISA); higher = thermal stabilisation; K562 lysate, 10 uM; active = over 0.2 and 3.5 SD of the protein, either way, in both replicates (recomputed)
ibrutinib = compound: C=CC(=O)N1CCC[C@@H](n2nc(-c3ccc(Oc4ccccc4)cc3)c3c(N)ncnc32)C1 [ibrutinib]
How it was run: (§1)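 The values are log-two fold changes in thermal stability compared with solvent controls and come from duplicates. They were obtained by TMTpro 16plex LC-MS/MS, with channel sums equalised, on the supernatant after 21,000xg for 90 min. That supernatant came from crude K562 extract at 1 mg/mL protein treated with 10 μM compound for 30 min, heated for 3 min across 48°C-58°C, pooled and brought to 0.5% NP-40 at 4°C.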

[1] = compound: CC(=O)c1cnc2ccc(-c3cc(Cl)c(O)c(Cl)c3)nc2c1N[C@H]1CC[C@H](CN(C)C)CC1
How it was run: as §1

ralimetinib = compound: CC(C)(C)Cn1c(N)nc2ccc(-c3[nH]c(C(C)(C)C)nc3-c3ccc(F)cc3)nc21 [ralimetinib]
How it was run: as §1

[2] = compound: CC(C)(O)CC(=O)NCCn1ccc2ncnc(Nc3ccc(Oc4cccc(C(F)(F)F)c4)c(Cl)c3)c21
How it was run: as §1

[3] = compound: CC(C)C1=C2N=C(C=C(N2N=C1)NCC3=CC=CC=C3)NCCCCCCN
How it was run: as §1

[4] = compound: CC1=C(C(CC(=O)N1)C2=CC=C(C=C2)C(F)(F)F)C(=O)NC3=C(C=C4C(=C3)C=NN4)F
How it was run: as §1

[5] = compound: CC1=C(C2=C(C=C1)C(=O)C3=CC=CC=C3N2CCCN)C
How it was run: as §1

[6] = compound: CC1=C(C=C(C=C1)NC(=O)C2=CC(=CC=C2)C(C)(C)C#N)NC3=CC4=C(C=C3)N=CN(C4=O)C
How it was run: as §1

[7] = compound: CC1=C(C=C(C=C1)NC(=O)C2=CC(=CC=C2)N(C)C)NC(=O)C3=CC=C(C=C3)O
How it was run: as §1

[8] = compound: CC1=CC=C(C=C1)SC2=C3C=C(SC3=CN=C2)C(=O)N
How it was run: as §1

Measured: log2 fold change

NTMT1 (UniProt Q9BV86)
inactive: ibrutinib -0.025 | [1] 0.022 | ralimetinib -0.025 | [2] -0.018 | [3] 0 | [4] -0.005 | [5] -0.01 | [6] -0.008 | [7] 0.047 | [8] 0.01

NIPSNAP3A (UniProt Q9UFN0)
inactive: ibrutinib -0.013 | [1] -0.014 | ralimetinib -0.016 | [2] -0.049 | [3] 0.029 | [4] 0.023 | [5] -0.021 | [6] 0.004 | [7] 0.022 | [8] -0.056

MYO1D (UniProt O94832)
inactive: ibrutinib -0.016 | [1] -0.012 | ralimetinib 0.04 | [2] 0.003 | [3] 0.018 | [4] -0.021 | [5] -0.009 | [6] -0.014 | [7] 0.01 | [8] 0.031

NUP205 (UniProt Q92621)
inactive: ibrutinib 0.015 | [1] 0.026 | ralimetinib 0.026 | [2] -0.006 | [3] -0.036 | [4] 0.003 | [5] 0.022 | [6] 0.026 | [7] 0.017 | [8] 0.008

NCAPG (UniProt Q9BPX3)
UniProt Q9BPX3, sequence (Q9BPX3 whole entry, looked up): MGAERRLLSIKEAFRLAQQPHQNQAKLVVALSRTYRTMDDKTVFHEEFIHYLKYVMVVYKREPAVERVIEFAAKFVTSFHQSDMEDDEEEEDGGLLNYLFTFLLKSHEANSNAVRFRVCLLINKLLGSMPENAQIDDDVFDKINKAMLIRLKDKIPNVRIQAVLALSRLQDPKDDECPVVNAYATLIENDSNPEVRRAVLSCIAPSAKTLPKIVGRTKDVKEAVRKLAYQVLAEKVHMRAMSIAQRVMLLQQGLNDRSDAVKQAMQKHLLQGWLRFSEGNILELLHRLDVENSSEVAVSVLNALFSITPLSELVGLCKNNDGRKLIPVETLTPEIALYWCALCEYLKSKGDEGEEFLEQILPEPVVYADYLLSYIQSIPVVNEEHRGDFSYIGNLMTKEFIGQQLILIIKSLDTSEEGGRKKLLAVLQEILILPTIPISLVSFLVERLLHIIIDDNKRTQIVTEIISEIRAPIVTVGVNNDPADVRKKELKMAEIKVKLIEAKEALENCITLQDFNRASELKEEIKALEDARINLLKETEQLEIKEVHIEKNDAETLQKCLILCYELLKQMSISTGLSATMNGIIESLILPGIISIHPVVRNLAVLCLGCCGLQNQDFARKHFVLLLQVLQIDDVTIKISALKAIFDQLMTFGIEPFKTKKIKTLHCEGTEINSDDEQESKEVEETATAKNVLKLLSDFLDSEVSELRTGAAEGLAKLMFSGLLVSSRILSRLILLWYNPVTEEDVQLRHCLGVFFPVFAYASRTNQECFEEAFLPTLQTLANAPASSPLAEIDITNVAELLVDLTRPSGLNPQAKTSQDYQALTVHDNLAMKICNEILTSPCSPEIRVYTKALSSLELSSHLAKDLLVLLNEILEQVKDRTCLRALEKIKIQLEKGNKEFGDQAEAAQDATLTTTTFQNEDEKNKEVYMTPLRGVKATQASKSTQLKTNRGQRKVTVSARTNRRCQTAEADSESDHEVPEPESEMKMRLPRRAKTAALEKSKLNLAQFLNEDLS
inactive: ibrutinib 0.006 | [1] 0.015 | ralimetinib 0.027 | [2] -0.015 | [3] -0.026 | [4] -0.009 | [5] -0.02 | [6] 0.014 | [7] 0.018 | [8] 0.024

N4BP2 (UniProt Q86UW6)
inactive: ibrutinib 0.094 | [1] -0.041 | ralimetinib 0.038 | [2] -0.053 | [3] 0.047 | [4] 0.03 | [5] -0.011 | [6] -0.005 | [7] -0.034 | [8] -0.027

NIPBL (UniProt Q6KC79)
inactive: ibrutinib 0.026 | [1] 0.008 | ralimetinib 0.035 | [2] -0.016 | [3] 0.036 | [4] 0.007 | [5] -0.025 | [6] -0.03 | [7] -0.044 | [8] 0.021

NFAT5 isoform 5 (UniProt O94916)
UniProt O94916, sequence (O94916 whole entry, looked up): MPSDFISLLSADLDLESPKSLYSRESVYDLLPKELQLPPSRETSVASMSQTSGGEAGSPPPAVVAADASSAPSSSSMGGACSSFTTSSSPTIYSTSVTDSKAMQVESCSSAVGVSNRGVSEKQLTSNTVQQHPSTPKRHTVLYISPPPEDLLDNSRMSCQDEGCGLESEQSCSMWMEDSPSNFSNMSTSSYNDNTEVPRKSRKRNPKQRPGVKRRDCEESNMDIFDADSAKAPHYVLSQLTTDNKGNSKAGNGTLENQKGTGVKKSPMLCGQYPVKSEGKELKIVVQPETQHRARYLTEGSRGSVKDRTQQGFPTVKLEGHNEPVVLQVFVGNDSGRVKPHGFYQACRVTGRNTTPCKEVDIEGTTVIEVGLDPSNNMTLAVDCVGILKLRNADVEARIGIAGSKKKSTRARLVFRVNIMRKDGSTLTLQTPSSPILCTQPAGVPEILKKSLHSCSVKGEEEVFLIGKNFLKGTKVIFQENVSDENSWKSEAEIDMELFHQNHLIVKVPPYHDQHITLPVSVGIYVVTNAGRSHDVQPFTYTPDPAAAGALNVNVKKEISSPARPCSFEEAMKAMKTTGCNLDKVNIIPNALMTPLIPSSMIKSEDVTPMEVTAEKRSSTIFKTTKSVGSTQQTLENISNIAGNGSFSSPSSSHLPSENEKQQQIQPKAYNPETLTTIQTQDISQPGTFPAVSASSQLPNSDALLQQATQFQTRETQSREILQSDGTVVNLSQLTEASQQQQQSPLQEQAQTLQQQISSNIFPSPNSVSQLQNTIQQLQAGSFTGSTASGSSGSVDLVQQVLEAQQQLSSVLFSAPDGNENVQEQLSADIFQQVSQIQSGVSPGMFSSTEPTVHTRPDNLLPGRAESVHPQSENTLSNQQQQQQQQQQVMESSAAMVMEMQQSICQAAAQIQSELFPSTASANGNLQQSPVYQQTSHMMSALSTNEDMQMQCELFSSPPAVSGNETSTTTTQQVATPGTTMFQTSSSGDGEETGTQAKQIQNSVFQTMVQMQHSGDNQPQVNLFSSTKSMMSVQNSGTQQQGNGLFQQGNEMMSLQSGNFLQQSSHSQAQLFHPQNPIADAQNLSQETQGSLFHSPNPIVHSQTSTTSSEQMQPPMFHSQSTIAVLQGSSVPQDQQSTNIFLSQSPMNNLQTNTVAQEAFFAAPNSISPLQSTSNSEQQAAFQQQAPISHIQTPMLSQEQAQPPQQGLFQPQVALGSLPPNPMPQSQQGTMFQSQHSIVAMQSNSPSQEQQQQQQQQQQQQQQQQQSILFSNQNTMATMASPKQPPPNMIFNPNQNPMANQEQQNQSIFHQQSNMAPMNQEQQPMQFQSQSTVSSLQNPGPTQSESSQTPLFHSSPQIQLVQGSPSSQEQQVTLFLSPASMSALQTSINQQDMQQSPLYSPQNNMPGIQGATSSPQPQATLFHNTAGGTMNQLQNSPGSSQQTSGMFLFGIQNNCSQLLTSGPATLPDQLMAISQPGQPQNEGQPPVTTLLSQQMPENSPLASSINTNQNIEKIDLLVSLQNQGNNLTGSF
inactive: ibrutinib -0.027 | [1] -0.029 | ralimetinib -0.017 | [2] 0.129 | [3] 0.003 | [4] 0.112 | [5] -0.008 | [6] -0.081 | [7] -0.004 | [8] 0.032

NUP188 (UniProt Q5SRE5)
inactive: ibrutinib -0.026 | [1] 0.019 | ralimetinib 0.041 | [2] -0.021 | [3] -0.028 | [4] -0.005 | [5] 0.035 | [6] -0.04 | [7] 0.042 | [8] -0.018

PBK (UniProt Q96KB5)
UniProt Q96KB5, sequence (Q96KB5 whole entry, looked up): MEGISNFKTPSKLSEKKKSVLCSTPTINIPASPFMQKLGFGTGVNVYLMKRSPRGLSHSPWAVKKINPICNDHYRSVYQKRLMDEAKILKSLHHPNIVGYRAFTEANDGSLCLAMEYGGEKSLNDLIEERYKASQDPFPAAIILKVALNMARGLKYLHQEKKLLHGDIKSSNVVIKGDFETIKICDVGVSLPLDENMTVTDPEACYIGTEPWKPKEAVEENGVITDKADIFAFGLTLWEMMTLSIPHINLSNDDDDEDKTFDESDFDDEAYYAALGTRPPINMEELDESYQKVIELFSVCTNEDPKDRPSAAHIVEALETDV
inactive: ibrutinib 0.006 | [1] -0.007 | ralimetinib 0.005 | [2] -0.005 | [3] 0.029 | [4] -0.008 | [5] 0.015 | [6] 0.006 | [7] -0.013 | [8] 0.019

NAA38 isoform 2 (UniProt Q9BRA0)
UniProt Q9BRA0, sequence (Q9BRA0 whole entry, looked up): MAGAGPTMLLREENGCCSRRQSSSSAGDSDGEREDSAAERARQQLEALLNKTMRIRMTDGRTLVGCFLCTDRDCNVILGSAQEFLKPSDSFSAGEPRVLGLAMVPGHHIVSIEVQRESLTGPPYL
inactive: ibrutinib 0.015 | [1] -0.012 | ralimetinib -0.02 | [2] -0.015 | [3] -0.014 | [4] 0.052 | [5] -0.017 | [6] -0.028 | [7] 0.022 | [8] -0.029

NARF (UniProt Q9UHQ1)
UniProt Q9UHQ1, sequence (Q9UHQ1 whole entry, looked up): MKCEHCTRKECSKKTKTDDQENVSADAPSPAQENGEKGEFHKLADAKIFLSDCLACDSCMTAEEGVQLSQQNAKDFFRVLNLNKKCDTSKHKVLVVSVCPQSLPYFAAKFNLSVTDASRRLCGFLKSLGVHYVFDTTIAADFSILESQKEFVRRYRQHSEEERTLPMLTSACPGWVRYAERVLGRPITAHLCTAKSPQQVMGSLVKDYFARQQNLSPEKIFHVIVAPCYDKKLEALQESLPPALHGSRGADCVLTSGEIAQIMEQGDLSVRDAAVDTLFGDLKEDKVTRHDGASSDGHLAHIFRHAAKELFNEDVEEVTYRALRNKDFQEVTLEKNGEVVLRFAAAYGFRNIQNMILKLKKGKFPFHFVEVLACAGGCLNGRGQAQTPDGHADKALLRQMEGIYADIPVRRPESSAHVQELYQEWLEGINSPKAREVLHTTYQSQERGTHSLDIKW
inactive: ibrutinib 0.004 | [1] 0.044 | ralimetinib -0.007 | [2] -0.013 | [3] -0.013 | [4] -0.007 | [5] -0.011 | [6] -0.013 | [7] -0.008 | [8] -0.113

PAN2 isoform 2 (UniProt Q504Q3)
inactive: ibrutinib -0.141 | [1] 0.036 | ralimetinib 0.022 | [2] -0.022 | [3] -0.025 | [4] 0.022 | [5] 0.015 | [6] 0.012 | [7] -0.038 | [8] 0.027

NAA35 (UniProt Q5VZE5)
UniProt Q5VZE5, sequence (Q5VZE5 whole entry, looked up): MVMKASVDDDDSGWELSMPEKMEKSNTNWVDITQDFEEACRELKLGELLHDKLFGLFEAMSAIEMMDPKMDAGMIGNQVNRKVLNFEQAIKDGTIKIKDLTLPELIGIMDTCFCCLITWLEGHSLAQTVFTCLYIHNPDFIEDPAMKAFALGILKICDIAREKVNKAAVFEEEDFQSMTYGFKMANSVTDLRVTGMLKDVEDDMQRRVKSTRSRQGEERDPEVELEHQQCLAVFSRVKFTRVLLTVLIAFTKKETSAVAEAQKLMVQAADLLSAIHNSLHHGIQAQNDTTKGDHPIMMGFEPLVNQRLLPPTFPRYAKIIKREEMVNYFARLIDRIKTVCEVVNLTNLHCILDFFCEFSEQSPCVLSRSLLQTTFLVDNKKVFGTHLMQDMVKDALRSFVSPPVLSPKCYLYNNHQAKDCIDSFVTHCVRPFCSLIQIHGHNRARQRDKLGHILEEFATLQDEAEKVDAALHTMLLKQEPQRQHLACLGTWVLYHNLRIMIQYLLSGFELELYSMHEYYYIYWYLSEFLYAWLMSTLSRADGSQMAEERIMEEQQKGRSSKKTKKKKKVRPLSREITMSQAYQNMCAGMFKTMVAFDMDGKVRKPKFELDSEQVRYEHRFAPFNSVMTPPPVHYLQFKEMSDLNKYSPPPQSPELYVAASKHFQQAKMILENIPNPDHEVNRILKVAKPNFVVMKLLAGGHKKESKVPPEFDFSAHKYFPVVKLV
inactive: ibrutinib -0.005 | [1] -0.017 | ralimetinib 0.006 | [2] 0.042 | [3] -0.01 | [4] -0.008 | [5] -0.004 | [6] -0.006 | [7] 0.017 | [8] -0.02

NCK1 (UniProt P16333)
inactive: ibrutinib 0.025 | [1] -0.029 | ralimetinib 0.003 | [2] 0.01 | [3] -0.016 | [4] 0.028 | [5] 0.002 | [6] -0.005 | [7] 0.029 | [8] 0

NFATC2IP (UniProt Q8NCF5)
inactive: ibrutinib 0.015 | [1] -0.037 | ralimetinib 0 | [2] -0.052 | [3] 0.01 | [4] -0.021 | [5] -0.019 | [6] -0.047 | [7] 0.013 | [8] 0.011

NEBL (UniProt O76041)
inactive: ibrutinib 0.087 | [1] 0.052 | ralimetinib 0.009 | [2] -0.003 | [3] -0.015 | [4] -0.037 | [5] -0.061 | [6] -0.006 | [7] -0.012 | [8] -0.025

OSBPL6 isoform 5 (UniProt Q9BZF3)
inactive: ibrutinib 0.118 | [1] -0.031 | ralimetinib 0.23 | [2] -0.042 | [3] 0.098 | [4] -0.032 | [5] 0.016 | [6] 0.015 | [7] -0.013 | [8] 0.01

PAIP2 (UniProt Q9BPZ3)
UniProt Q9BPZ3, sequence (Q9BPZ3 whole entry, looked up): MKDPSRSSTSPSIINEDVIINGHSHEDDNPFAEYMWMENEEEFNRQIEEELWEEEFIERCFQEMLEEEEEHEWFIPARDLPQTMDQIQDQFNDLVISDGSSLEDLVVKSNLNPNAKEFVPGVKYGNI
inactive: ibrutinib 0.145 | [1] 0.012 | ralimetinib -0.05 | [2] -0.006 | [3] 0.006 | [4] 0.015 | [5] 0.028 | [6] 0.01 | [7] -0.003 | [8] -0.008

NGLY1 (UniProt Q96IV0)
UniProt Q96IV0, sequence (Q96IV0 whole entry, looked up): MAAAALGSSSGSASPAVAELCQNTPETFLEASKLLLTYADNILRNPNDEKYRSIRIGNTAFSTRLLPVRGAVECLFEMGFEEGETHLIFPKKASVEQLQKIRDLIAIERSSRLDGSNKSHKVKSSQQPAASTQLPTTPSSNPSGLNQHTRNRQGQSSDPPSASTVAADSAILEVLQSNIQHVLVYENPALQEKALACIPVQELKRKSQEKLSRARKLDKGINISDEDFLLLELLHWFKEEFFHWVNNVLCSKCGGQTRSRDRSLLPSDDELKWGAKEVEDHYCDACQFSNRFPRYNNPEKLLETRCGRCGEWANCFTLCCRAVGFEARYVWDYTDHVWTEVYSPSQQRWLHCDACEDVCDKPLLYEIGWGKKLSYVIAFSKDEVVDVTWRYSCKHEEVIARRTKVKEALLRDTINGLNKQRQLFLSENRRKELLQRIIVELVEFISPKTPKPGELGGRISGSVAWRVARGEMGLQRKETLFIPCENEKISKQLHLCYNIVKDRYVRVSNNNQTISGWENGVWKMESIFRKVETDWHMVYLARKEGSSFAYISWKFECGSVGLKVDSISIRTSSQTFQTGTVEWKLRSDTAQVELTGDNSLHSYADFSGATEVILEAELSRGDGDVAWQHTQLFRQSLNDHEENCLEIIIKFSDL
inactive: ibrutinib 0 | [1] -0.01 | ralimetinib 0.011 | [2] -0.008 | [3] 0.03 | [4] -0.001 | [5] -0.01 | [6] -0.006 | [7] 0.017 | [8] 0

MYOM1 (UniProt P52179)
inactive: ibrutinib -0.017 | [1] 0.016 | ralimetinib 0.254 | [2] 0.026 | [3] -0.017 | [4] 0.011 | [5] -0.156 | [6] 0.052 | [7] -0.083 | [8] -0.025

NDC1 (UniProt Q9BTX1)
inactive: ibrutinib 0.009 | [1] -0.02 | ralimetinib 0.007 | [2] -0.012 | [3] -0.013 | [4] -0.009 | [5] -0.031 | [6] 0.032 | [7] 0.007 | [8] 0.072
